# From PubChem BioAssay (NCI)
# This is part of a sample that, as a whole, favours compounds with a hit. Of some 79,000 tested, about 15% had one in any assay. Values without a mark were called inactive. Active and inactive are the calls of the source. Cut-off read from the data, not from the text of the source: active = growth inhibition above about 70%; inactive = the rest.
# What was measured:
# [1] = NCI Yeast Anticancer Drug Screen. Data for the rad50 strain (AID 155);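 note: 0% = growth of vehicle-only cultures of the same strain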; conditions: S. cerevisiae rad50 strain growth inhibition, hits give high values
# Procedure, shortened: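 Inhibition values express reduced yeast growth in compound-treated cultures relative to vehicle-treated controls.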
# [2] = NCI Yeast Anticancer Drug Screen. Data for the mec2-1 strain (AID 157); conditions: S. cerevisiae mec2-1 strain, hits give high values
# Procedure, shortened: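 Growth inhibition is read against vehicle-treated controls after compound exposure of the mec2-1 yeast strain, which is defective in DNA damage repair or cell cycle control.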
# [3] = NCI Yeast Anticancer Drug Screen. Data for the sgs1 mgt1 strain (AID 161);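 note: 0% = growth of cultures given vehicle only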; conditions: S. cerevisiae sgs1 mgt1 strain, hits give high values
# Procedure, shortened: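 Yeast cells carrying a defined DNA-repair defect were exposed to test compounds. Growth inhibition was measured relative to vehicle-treated controls.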
# [4] = NCI Yeast Anticancer Drug Screen. Data for the cln2 rad14 strain (AID 165);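 note: 0% = growth equal to vehicle treated cultures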; conditions: S. cerevisiae cln2 rad14 strain, hits give high values
# Procedure, shortened: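 Growth inhibition, relative to vehicle-treated controls, is the read-out. The test organism is a yeast strain with defined genetic alterations, cln2 rad14.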
# [5] = NCI Yeast Anticancer Drug Screen. Data for the bub3 strain (AID 167); conditions: S. cerevisiae bub3 mutant strain, hits give high values
# Procedure, shortened: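 Steps: expose the mutant yeast strain to compound; grow alongside vehicle-treated cultures; measure growth; express inhibition against the vehicle cultures.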
# [6] = NCI Yeast Anticancer Drug Screen. Data for the mlh1 rad18 strain (AID 175); conditions: S. cerevisiae mlh1 rad18 strain growth inhibition, hits give high values
# Procedure, shortened: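 Cells of a genetically altered yeast strain, deficient in DNA damage repair, were treated with compound. Their growth was then compared with that of vehicle-treated cultures to give inhibition.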
# [7] = at 5.0 µM (retest, dose inferred, filed as 0.5)
# [8] = at 50.0 µM (retest, dose inferred, filed as 5.0)
Structure (SMILES),"growth inhibition [1, 7] [%]","growth inhibition [1, 8]",growth inhibition ([1]; at 50.0 µM),"growth inhibition [2, 7] [%]","growth inhibition [2, 8]",growth inhibition ([2]; at 50.0 µM),"growth inhibition [3, 7] [%]","growth inhibition [3, 8]",growth inhibition ([3]; at 50.0 µM),"growth inhibition [4, 7] [%]","growth inhibition [4, 8]",growth inhibition ([4]; at 50.0 µM),"growth inhibition [5, 7] [%]","growth inhibition [5, 8]",growth inhibition ([5]; at 50.0 µM),"growth inhibition [6, 7] [%]","growth inhibition [6, 8]",growth inhibition ([6]; at 50.0 µM)
Cc1ccc(Sc2ccc(C)cc2[N+](=O)[O-])c([N+](=O)[O-])c1,33,40%,2.7%,31,35%,-10.7%,69,68%,66.2%,39,37%,20.5%,56,56%,29.1%,43,53%,-8.85%
CC(C)(C)c1cc(C2c3cc4c(cc3OC(O)(CO)C2C(=O)O)OCO4)cc(C(C)(C)C)c1O (configuration not stated) (tested in a mixture with another compound),-23,39%,49.9%,-6,61%,50.1%,-20,50%,37%,5,68%,72.1% (active),-10,63%,55%,11,73% (active),52.6%
O/N=C1/C(=C/c2ccc3c(c2)OCO3)CCCC1C(NO)c1ccc2c(c1)OCO2 (configuration not stated),-2,65%,82.3% (active),-2,3%,90.5% (active),4,50%,97% (active),-5,25%,-7.15%,-2,51%,38.4%,-3,27%,97.4% (active)
CCCCCCCCCCC(C(=O)OCCCC)P(=O)(OCCCC)OCCCC (configuration not stated),11,95% (active),36.4%,9,95% (active),73.2% (active),8,86% (active),30.8%,13,96% (active),81.2% (active),4,95% (active),21.1%,6,94% (active),59.3%
CC(C)c1cc(C(=O)[O-])c(O)c(C(C)C)c1.CC(C)c1cc(C(=O)[O-])c(O)c(C(C)C)c1.CC(C)c1cc(C(=O)[O-])c(O)c(C(C)C)c1.CC(C)c1cc(C(=O)[O-])c(O)c(C(C)C)c1.CC(C)c1cc(C(=O)[O-])c(O)c(C(C)C)c1.CC(C)c1cc(C(=O)[O-])c(O)c(C(C)C)c1.[Cu+2].[Mn+2].[Mn+2],40,63%,43.5%,38,57%,50.5%,31,70% (active),44.5%,34,53%,50.7%,37,66%,55%,39,66%,82.1% (active)
CCCCCN=C(C)C(C)=NCCCCC,-15,70% (active),93.3% (active),3,92% (active),74.3% (active),9,50%,31.4%,-50,63%,83.7% (active),-12,86% (active),96.8% (active),-9,94% (active),95% (active)
CCN(CC)Cc1cc(Nc2c3ccccc3nc3c4ccccc4n(C)c23)ccc1O,0,23%,74.2% (active),2,-4%,16.2%,-10,9%,30.2%,0,0%,-1.6%,-6,13%,55.3%,-10,0%,42.9%
CN(C)N=Nc1ccc(-c2ccccc2)cc1,24,95% (active),87.8% (active),42,92% (active),78.3% (active),6,60%,81.8% (active),30,85% (active),74.2% (active),37,64%,86.5% (active),38,89% (active),84.5% (active)
CSc1nc(SC)c2cn(Cc3ccccc3)nc2n1,-2,94% (active),55.5%,-3,95% (active),52.1%,-5,97% (active),80.7% (active),-8,85% (active),26.2%,4,92% (active),42.8%,-2,95% (active),63.8%
